Assay [1] is described as follows: qHTS profiling of the MIPE4 collection as inhibitors of Plasmodium falciparum (3D7) proliferation (AID 743344). The note with it: P. falciparum 3D7 in erythrocytes, SYBR Green DNA fluorescence, 72 h; at 28.5 µM unless noted. In a few lines: (§1)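 Erythrocytes infected with P. falciparum (0.3% parasitemia, 2.5% hematocrit) incubated with compounds 72 h at 37 C, 5% CO2. Lysis with saponin/Triton buffer containing SYBR Green I, overnight at room temperature in the dark; DNA fluorescence (485/535 nm) normalised to 0.29 uM artemisinin and DMSO.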
(In general: In qHTS, concentration-response curves come from the screen itself.)

Assay [2] is described as follows: qHTS profiling of the MIPE4 collection as inhibitors of Plasmodium falciparum (DD2) proliferation (AID 743345). The following applies: P. falciparum Dd2 in erythrocytes, SYBR Green DNA, 72 h; at 28.5 µM unless noted. Summed up:
as §1

Assay [3] in a line: qHTS profiling of the MIPE4 collection as inhibitors of Plasmodium falciparum (DD2) proliferation (Rep 2) (AID 743346). The following applies: P. falciparum Dd2 in erythrocytes, SYBR Green DNA, 72 h; at 28.5 µM unless noted. In a few lines: as §1
Assay [4] in a line: qHTS profiling of the MIPE4 collection as inhibitors of Plasmodium falciparum (HB3) proliferation (AID 743347).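 Also: plate controls were DMSO vehicle wells for no effect and artemisinin wells for full effect.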 The note with it: P. falciparum HB3 in erythrocytes, SYBR Green DNA, 72 h; at 28.5 µM unless noted. In a few lines: as §1
Assay [5] can be described thus: High-throughput drug toxicity screening in the BPDCN cell line Gen2.2 (AID 1224824). The note with it: Gen2.2 BPDCN cells; at 45.8 µM (top of the series) unless noted. In a few lines:
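Seed 500 exponentially growing Gen2.2 cells/well; add compounds by pin tool; incubate 48 h, 37 °C, 5% CO2; add CellTiter-Glo, 15 min RT; read luminescence. % activity vs DMSO (100%) and bortezomib (0%).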

Assay [6] in a line: High-throughput drug toxicity screening in the BPDCN cell line Cal-1 (AID 1224825). The following applies: Cal-1 BPDCN cell viability, qHTS; at 45.8 µM (top of the series) unless noted. In a few lines:
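Exponentially growing Cal-1 cells, 500 per well in phenol red-free RPMI with 10% FBS, were exposed to compounds for 48 h at 37 °C, 5% CO2. Viability was read by CellTiter-Glo luminescence and normalised to DMSO (100%) and 9.2 uM bortezomib (0%).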

Assay [7] is described as follows: qHTS assay for measurement of the activity of small molecule inhibitors on Zika virus induced Caspase-3 activity in human iPSC derived neural progenitor cells (hNPCs) (AID 1224857; active = well fitted curve in the direction sought with a large enough effect; an effect the other way counts as inactive or inconclusive; also: nearly all actives have a fitted effect of over 65% in size; also: potency is read from the fitted curve at half-maximal effect). In a few lines: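 Percent inhibition of virus-induced caspase-3/7 luminescence (Caspase-Glo), scaled between uninfected cells and Zika-infected cells. hNPCs received compound 1 hr before ZIKV at 2 FFU/cell, with 6 hours infection at 37 C.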

Assay [8] is described as follows: qHTS assay for measurement of the activity of small molecule inhibitors on Zika virus induced Caspase-3 activity in human astrocytoma cells (AID 1224859; active = well fitted curve in the direction sought with a large enough effect; an effect the other way counts as inactive or inconclusive; also: potency is read from the fitted curve at half-maximal effect). In a few lines:
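Luminescent caspase-3/7 read-out (30 min reagent, room temperature) in human SNB-19 cells infected 6 h with ZIKV (2 FFU/cell) after 1 h compound pre-incubation; Data were normalised to uninfected and infected wells.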

The nature of assay [9]: qHTS Screen of the MIPE 4.0 Collection Against Ewings Sarcoma (TC32) (AID 1259256; active = well fitted curve in the direction sought with a large enough effect; an effect the other way counts as inactive or inconclusive;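 also: 100% = DMSO-treated cells and 0% = medium-only wells without cells; nearly all actives have a fitted effect of over 45% in size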). In a few lines:
(§2)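 Compound titrations go onto adherent log-phase cells 4 h after seeding, incubate 48 h at 37C, then CellTiter-Glo luminescence reports viability relative to DMSO and cell-free controls.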

Assay [10] can be described thus: qHTS profiling for inhibitors of Plasmodium falciparum (3D7) proliferation (AID 743322).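 Also: infected erythrocytes exposed to compound for 72 h before lysis; 100% = DMSO vehicle wells and 0% = 0.29 µM artemisinin.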 The following applies: P. falciparum 3D7 proliferation; at 28.7 µM (top of the series). Summed up:
as §1

The nature of assay [11]: qHTS profiling for inhibitors of Plasmodium falciparum (DD2) proliferation (AID 743323). The following applies: lower = more inhibition; at 28.7 µM (top of the series). In a few lines: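 Parasite proliferation measured via DNA-dye fluorescence, as uninfected erythrocytes lack DNA. Cultures at 0.3% parasitemia and 2.5% hematocrit incubated 72 h with compound; signal scaled between vehicle and 0.29 uM artemisinin wells.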

The nature of assay [12]: qHTS profiling for inhibitors of Plasmodium falciparum (HB3) proliferation (AID 743324; active = well fitted curve in the direction sought with a large enough effect; an effect the other way counts as inactive or inconclusive;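 also: 100% = DMSO vehicle wells and 0% = artemisinin-treated control wells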). The note with it: Plasmodium falciparum HB3 blood-stage proliferation; at 28.7 µM (top of the series). In a few lines: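 P. falciparum HB3 grown in erythrocytes (0.3% parasitemia, 2.5% hematocrit final) with compound for 72 h at 37 C, 5% CO2. Parasite DNA detected by SYBR Green after saponin/triton lysis overnight; normalized to 0.29 uM artemisinin and DMSO.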

Assay [13] in a line: Identifying Small Molecule Inhibitors of Pancreatic Cancer Stem Cells (SN12C, Spheroid) (AID 1259360; active = well fitted curve in the direction sought with a large enough effect; an effect the other way counts as inactive or inconclusive;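 also: 100% = DMSO-treated cells and 0% = wells without cells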). The following applies: Potency: SN12C spheroid viability. Summed up:
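Monolayer and spheroid cultures are compared. Spheroids form over 14 days in stem cell medium on hydrogel-coated low-attachment plates, then are exposed to compound for 48 h before CellTiter-Glo luminescence.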

A short description of assay [14]: qHTS Screen of the MIPE 4.0 Collection Against Ewings Sarcoma (EW8) (AID 1259255; active = well fitted curve in the direction sought with a large enough effect; an effect the other way counts as inactive or inconclusive; also: nearly all actives have a fitted effect of over 35% in size; also: potency is read from the fitted curve at half-maximal effect;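 as to viability: 100% = DMSO-treated cells and 0% = medium-only wells without cells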). Summed up:
as §2

The nature of assay [15]: qHTS Screen of the MIPE 4.0 Collection Against Ewings Sarcoma (RDES) (AID 1259252; active = well fitted curve in the direction sought with a large enough effect; an effect the other way counts as inactive or inconclusive;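 also: 100% = DMSO-treated cells and 0% = medium-only wells without cells; nearly all actives have a fitted effect of over 35% in size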). Summed up: as §2
Assay [16] can be described thus: qHTS Screen of the MIPE 4.0 Collection Against Ewings Sarcoma (TC71) (AID 1259253; active = well fitted curve in the direction sought with a large enough effect; an effect the other way counts as inactive or inconclusive;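 also: 100% = DMSO-treated cells and 0% = medium-only wells without cells; nearly all actives have a fitted effect of over 40% in size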). Summed up: as §2

Records with an inconclusive call do not appear. Calls of active or inactive are those of the source. Unless noted, no rule for the calls is given here.

Consider `N#CC1(c2ccc(NC(=O)c3cccnc3NCc3ccncc3)cc2)CCCC1`, for which the parasite growth, % of DMSO control in [1] is 18.4%. Also, the parasite growth remaining, % of DMSO control (lower = more inhibition) in assay [2] was found to be 72.9%. In [3], this molecule gave a parasite growth, % of control (lower = inhibition) of 65.6%. Also, the growth, % of control in [4] is 23.3%. Further, the cell viability, % of control (lower = more cytotoxic) in assay [5] was determined as 286%. Moreover, in [6], the viability (% of control) turned out to be 93.1%. In addition, the values for the Potency in assay [7] and in [8] were 16.6 µM (active) and 18.7 µM (active), respectively. Also, in assay [9], the Potency result was “inactive”.
`O=C(O)C(O)Cc1ccc(O)c(O)c1` (stereo unspecified): the parasite growth, % of DMSO control in [1] stood at 102%. For the same molecule, in assay [2], the parasite growth remaining, % of DMSO control (lower = more inhibition) worked out at 79.5%. Also, in assay [3], the parasite growth, % of control (lower = inhibition) was found to be 65.6%. Further, the growth, % of control in assay [4] was determined as 106%. For the same molecule, in assay [5], the cell viability, % of control (lower = more cytotoxic) worked out at 94.8%. For the same molecule, the viability (% of control) in [6] is 105%. Besides, the Potency entry in assay [7], in assay [8] and in assay [9] was “inactive” in each case.
In [10], `O=C(N[C@@H](c1ccccc1)[C@@H]1CCCCN1)c1cccc(C(F)(F)F)c1Cl` returned a remaining parasite growth % (stronger effect = lower value) of 52.4%. Moreover, the activity, percent of control in assay [11] is 16.6%. For the same molecule, the remaining proliferation (% of control), lower = more inhibition in assay [12] came to 29.7%. This molecule displayed a parasite growth, % of DMSO control in assay [1] of 9.06%. The parasite growth remaining, % of DMSO control (lower = more inhibition) in assay [2] amounted to 8.97%. Moreover, the parasite growth, % of control (lower = inhibition) in assay [3] turned out to be 26.8%. Further, the cell viability, % of control (lower = more cytotoxic) in assay [5] stood at 87.4%. Besides, the viability (% of control) in assay [6] stood at 24.7%. Also, the Potency entry in assay [7], in assay [8] and in assay [13] was “inactive” throughout.
The molecule `OC[C@H]1O[C@@H](Oc2cc(O)cc(C=Cc3ccc(O)cc3)c2)[C@H](O)[C@@H](O)[C@H]1O` displayed a parasite growth, % of DMSO control in [1] of 82.6%. Moreover, the parasite growth remaining, % of DMSO control (lower = more inhibition) in assay [2] was found to be 120%. The parasite growth, % of control (lower = inhibition) in assay [3] was determined as 77.5%. Also, in assay [4], the growth, % of control was found to be 83.3%. Besides, the cell viability, % of control (lower = more cytotoxic) in assay [5] turned out to be 71.3%. In addition, the viability (% of control) in assay [6] was determined as 60.5%. In addition, the Potency result in [7] and in assay [8] was “inactive” each time.
Take `Nc1ncnc2c1ncn2[C@@H]1O[C@H](CO)C[C@@H]1O`: the parasite growth, % of DMSO control in assay [1] was 43.4%. Besides, the parasite growth remaining, % of DMSO control (lower = more inhibition) in [2] turned out to be 56.1%. In assay [4], this molecule showed a growth, % of control of 79%. In assay [5], the cell viability, % of control (lower = more cytotoxic) was determined as 96.4%. Moreover, the viability (% of control) in [6] is 39.8%. For the same molecule, the Potency result in [7], in assay [8] and in assay [14] was “inactive” each time.
`CN(C[C@@H]1COCCO1)S(=O)(=O)Nc1ccc2ccc3ncc(-c4cnn(C)c4)cc3c(=O)c2c1` gave a parasite growth, % of DMSO control in assay [1] of 13.4%. For the same molecule, the parasite growth remaining, % of DMSO control (lower = more inhibition) in assay [2] was found to be 47.9%. The parasite growth, % of control (lower = inhibition) in assay [3] was 21.5%. The growth, % of control in assay [4] stood at 7.9%. Besides, the cell viability, % of control (lower = more cytotoxic) in [5] amounted to 12.9%. Also, the viability (% of control) in assay [6] was determined as 7.57%. Also, the Potency result in [7] was “inactive”. In addition, the Potency in assay [14] was 18.7 µM (active).
As for `CCC(CC)[C@H](NC(C)=O)[C@@H]1[C@H](O)[C@@H](C(=O)O)C[C@@H]1N=C(N)N`, the cell viability, % of control (lower = more cytotoxic) in assay [5] worked out at 81.8%. The viability (% of control) in assay [6] is 105%. For the same molecule, the Potency result in assay [7], in [15], in assay [16], in assay [14] and in assay [9] was “inactive” each time.
In turn, `NC1CCC(Nc2nc(Nc3ccc(C(=O)N4CCCCC4)cc3)c3ncn(-c4cccc(F)c4)c3n2)CC1` (stereo unspecified) displayed a parasite growth, % of DMSO control in [1] of 113%. In assay [2], the parasite growth remaining, % of DMSO control (lower = more inhibition) was found to be 89.1%. The molecule also had a parasite growth, % of control (lower = inhibition) in [3] of 47.7%. In [4], this molecule returned a growth, % of control of 71.8%. Moreover, the cell viability, % of control (lower = more cytotoxic) in [5] came to 208%. Also, in assay [6], the viability (% of control) worked out at 101%. In addition, the Potency in [7] was 16.6 µM (active). Besides, the Potency result in assay [15], in assay [16], in assay [14] and in assay [9] was “inactive” each time.
With `CC(C)C(=O)Nc1ncc(-c2cc(C(F)F)nn2-c2c(Cl)cccc2Cl)s1`, in assay [10], the remaining parasite growth % (stronger effect = lower value) stood at 0.0648%. Moreover, the activity, percent of control in assay [11] is -0.314%. The remaining proliferation (% of control), lower = more inhibition in [12] was -0.0078%. In [1], this molecule yielded a parasite growth, % of DMSO control of 9.88%. Also, the parasite growth remaining, % of DMSO control (lower = more inhibition) in [2] was 13.6%. For the same molecule, the parasite growth, % of control (lower = inhibition) in assay [3] is 18.7%. Also, the growth, % of control in [4] turned out to be 11.3%. Besides, in assay [5], the cell viability, % of control (lower = more cytotoxic) was 113%. Also, the viability (% of control) in assay [6] was 6.45%. Besides, in assay [7], the Potency result was “inactive”.

Values taken from PubChem BioAssay (NCATS).
